Only some compounds are listed: those with a hit (about 6.5% of all), similar ones and a draw of the others.
HCMV antiviral = blocks human cytomegalovirus replication | HFF cells, HCMV-luciferase reporter, 72 h; stronger effect = lower value | activity change, negative = inhibition, % at 57.5 µM | hit rate 4.5% among 410,000 | AID 1259415; in the data active = activity change below about -60%; inconclusive = no clear call, values can overlap the other calls; inactive = above about -39%
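Compounds were evaluated in HFFs infected with an HCMV luciferase reporter virus (MOI 1 PFU/cell). Luciferase in lysates collected 72 h post infection served as the replication measure.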
MARV entry inh = Marburg virus entry inhibition; hit rate 1.8% among 300,000; AID 540276; Marburg virus pseudotyped entry inhibition, cell reporter; Potency, µM (series often up to 37.8 µM), for the others: top-dose activity change, negative = inhibition, hits mostly inhibitors; calls by dose curve; tested in HEK293 cells; also: potency is read from the fitted curve at half-maximal effect
VACV Venus inh = inhibitors of vaccinia virus (Venus reporter); AID 720580; Potency, µM (top dose mostly 36.5 µM), for inactives: at the highest dose activity change, negative = inhibition, actives largely listed as inhibitors; hit rate 0.46% among 330,000; Vaccinia virus Venus reporter expression, fluorescence; calls by dose curve; tested in A549 cells; also: potency is read from the fitted curve at half-maximal effect; nearly all actives have a fitted effect of over 30% in size
LASV entry inh = inhibitors of Lassa virus binding or cell entry. AID 540256. hit rate 1.2% among 300,000. Potency, µM (doses to about 37.9 µM), without a hit: at the top dose activity change, negative = inhibition, most hits filed as inhibitors. Lassa virus pseudotype entry inhibition, cell reporter; calls by dose curve; tested in HEK293 cells; also: potency is read from the fitted curve at half-maximal effect; nearly all actives have a fitted effect of over 50% in size
VACV mCherry inh = vaccinia inhibition (mCherry reporter); Potency, µM (top dose mostly 36.5 µM), without a hit: at the highest dose activity change, negative = inhibition, usual class: inhibitors; hit rate 0.63% among 310,000; Vaccinia virus mCherry reporter infection, fluorescence; AID 720579; calls by dose curve; tested in A549 cells; also: potency is read from the fitted curve at half-maximal effect; nearly all actives have a fitted effect of over 35% in size
FMDV antiviral = blocks foot and mouth disease virus. FMDV antiviral cell-based qHTS. Potency, µM (titrated, usually from 57.9 µM), for the others: at the top dose activity change, negative = inhibition, hits mostly inhibitors. hit rate 1.2% among 410,000. AID 1159524; calls by dose curve; tested in HEK293T cells; also: read-out not given here; potency is read from the fitted curve at half-maximal effect; nearly all actives have a fitted effect of over 45% in size
* = called active by the depositor; i = inactive; ? = inconclusive; nt = no result shown; ! = not active in a repeat; [ ] = another dose, or the depositor's remark. % is scaled to controls: 0 for no effect and ±100 for the full control effect.

SMILES	HCMV antiviral	MARV entry inh	VACV Venus inh	LASV entry inh	VACV mCherry inh	FMDV antiviral
CCN(CC)C(=O)[C@H]1C[C@H](CC(=O)NCc2cccc(C(F)(F)F)c2)C(=O)N2CCc3c([nH]c4cc(-c5ccco5)ccc34)[C@]12C	nt	nt	11µM*	nt	11µM*	?
O=C(/C=C/c1ccccc1)c1c[nH]c2ccccc12	18	nt	-18%[7.34 µM]	nt	-21%[7.34 µM]	-29%
Cc1nnc2n(c1=O)C(CS(=O)(=O)c1ccccc1)CS2 (stereo unspecified)	49	-16%	nt	8%	nt	-24%
O=C(/C=C/c1ccc(OCCCF)cc1)Nc1ccnc(-c2ccncc2)n1	?	?	-17%	-10%	-12%	22µM*
CN(CC(=O)Nc1cccc(S(=O)(=O)N2CCOCC2)c1)CC(=O)Nc1ccc(Cl)c(C(F)(F)F)c1	-75*	?	?	?	-30%	?
Cc1cccc(C)c1-n1nnnc1C(c1cc2ccccc2o1)N1CCN(C/C=C/c2ccccc2)CC1 (stereo unspecified)	-62*	nt	-11%	nt	11%	-5%
O=C1CC2(CCCC2)CC(=O)N1CCCCNCC1COc2ccccc2O1 (stereo unspecified)	nt	nt	?	nt	-20%	?
CC(=O)N1CCN(c2ccc(NCc3ccc(C)cc3)cc2)CC1	-4	15%	nt	-6%	nt	-15%
COc1cc2c(c(OC)c1OC)C1(c3ccccc3)CCCCCC1[C@@H]2NC(=O)C(F)(F)F (stereo partly specified)	nt	-15%[14.2 µM]	nt	?	nt	nt
CC1(C)CC(C(CCN(Cc2ccccc2)C(=O)c2ccco2)c2ccc(F)cc2)CCO1 (stereo unspecified)	-8	?	?	?	?	14µM*
C=CCn1c(SCC(=O)N2CCN(C(=O)c3ccco3)CC2)nc2sc(CC)cc2c1=O	-18	-22%	-23%	-20%	-30%	-19%
COc1ccc(OC)c(N(CC(=O)Nc2cccnc2)S(=O)(=O)c2ccc(C)cc2)c1	3	?	-29%	?	?	nt
Cc1ccc(NC(=O)c2nc[nH]c2C(=O)NCCCCCNC(=O)OC(C)(C)C)cc1	-64*	nt	?	nt	-12%	?
NC(=O)c1cc(N)ccc1N1CCCCC1	-61*	13%[46.1 µM]	-4%	-5%	-2%	12%
COc1ccc(-n2nc(C(=O)NCC(=O)NC3CCCCCC3)c3ccccc3c2=O)c(OC)c1	-10	14%[46.1 µM]	-15%	-19%[46.1 µM]	?	13%
COC(=O)Nc1nc2ccccc2[nH]1	64	20%	-17%	-3%	?	20%
CC(C)C(NS(=O)(=O)c1ccc2c(c1)oc(=O)n2C)C(=O)NCCc1ccc(Cl)cc1 (stereo unspecified)	2	-13%[46.1 µM]	9%	-20%[46.1 µM]	-8%	1%
CN1CCc2ccccc2Cc2[nH]c3ccccc3c2CC1	2	11µM*!	-9%	-7%	i	-20%
CCc1ccc(C2CC(=O)N3CN(c4ccccc4)CSC3=C2C#N)cc1 (stereo unspecified)	26	nt	-13%	nt	?	-14%
COc1ccc(CN2CCN(c3ncnc4scc(-c5ccc(F)cc5)c34)CC2)cc1	21	13µM*	-17%	?	-15%	?
Cc1cc2c(c(-c3ccc(Cl)cc3)c1)OC(CNC(=O)CCC(=O)N(C)C)C2 (stereo unspecified)	nt	nt	-15%	nt	-17%	-1%
O=C(NCCc1c[nH]c2ccccc12)/C(=C\c1cccnc1)NC(=O)c1ccco1	-10	?	-7%	-5%	-11%	-26%
Cc1cc(NC(=O)CN2C(=O)CC(c3ccco3)Sc3ccccc32)no1 (stereo unspecified)	nt	nt	-5%	nt	i	-2%
CC(=O)c1ccc(C(=O)N(Cc2cccnc2)c2nc3c(C)c(C)ccc3s2)cc1	0	nt	-24%	13µM*	-8%	-12%
CC1=NN(C(C#N)c2ccccc2C)C(C)(C)C1 (stereo unspecified)	-65*	-8%	5%	-2%	i	-7%
